D1 potentiator: human D1 dopamine receptor positive modulation | AID 504651 | potentiation, % at 10 µM | HEK293 TREx D1 cells, calcium flux, dopamine EC20 potentiation | 0.036% of 360,000 active; in the data active = potentiation above about 30%; also: 0% is about no effect
D1 antag: antagonists of human D1 dopamine receptor. P21728. HEK293 TREx D1 cells, calcium flux, dopamine EC80; stronger effect = lower value. activity change, negative = inhibition, % at 10 µM. 3.2% of 360,000 active; in the data active = activity change below about -30%; also: % is scaled to controls: 0 for no effect and ±100 for the full control effect
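Allosteric or orthosteric antagonism assessed as attenuation of the calcium response to EC80 dopamine, added 180 s after compound, in induced HEK293 Trex D1 cells loaded with no-wash calcium dye.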
TRHR ag: agonists of human TRH receptor. P34981. TRHR cells, calcium flux fluo-8, FDSS agonist mode. activation, % at 2 µM. 0.18% of 360,000 active. AID 493084; also: 0% is about no effect
Target sequence (P34981 whole entry, looked up): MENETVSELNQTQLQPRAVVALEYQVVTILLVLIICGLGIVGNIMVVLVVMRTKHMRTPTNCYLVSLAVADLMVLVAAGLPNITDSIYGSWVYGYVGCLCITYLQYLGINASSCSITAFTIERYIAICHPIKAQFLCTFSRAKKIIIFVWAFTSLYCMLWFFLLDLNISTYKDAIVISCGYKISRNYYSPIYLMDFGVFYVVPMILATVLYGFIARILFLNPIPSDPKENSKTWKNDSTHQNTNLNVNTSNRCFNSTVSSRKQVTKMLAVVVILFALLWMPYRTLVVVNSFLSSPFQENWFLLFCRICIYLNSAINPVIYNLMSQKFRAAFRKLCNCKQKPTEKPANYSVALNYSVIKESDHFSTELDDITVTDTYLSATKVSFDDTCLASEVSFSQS
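Fluo-8-loaded TRHR cells; 10 s baseline, compound added, kinetic Ca2+ fluorescence read 1/s, agonist mode.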
TRHR enhancer: TRH receptor (human) allosteric enhancement; P34981; AID 493056; enhancement, % at 2 µM; TRHR cells, fluo-8 calcium fluorescence, EC20 TRH enhancement; 0.66% of 360,000 active; in the data active = enhancement above about 30%; also: 0% is about no effect
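TRHR-expressing cells loaded with fluo-8 calcium dye were read kinetically (ex 480/em 530) during compound addition, then stimulated with an EC20 of TRH (10 nM final). Enhancement of the Gq-mediated intracellular calcium response was scored.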
D1 agonist: agonists of human D1 dopamine receptor; P21728; 1% of 360,000 active; activation, % at 2 µM; HEK293 T-REx D1 cells, calcium flux, agonist mode; also: 0% is about no effect
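Tetracycline-induced HEK293 TREx D1 cells, force-coupled to calcium signalling, were dye-loaded with a no-wash calcium kit. Compound was pin-added after a 10 s baseline. Fluorescence was read kinetically at 1 cycle/s for 180 s, with calcium rises flagged as agonism.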
The depositor's hits bear a star; nt = no result given. Compounds with a hit are over-represented: about 4.6% of the library has one in this group of screens. Rule as the data show it, unless noted: active = activation above about 30%; inactive = the rest.

SMILES | D1 potentiator | D1 antag | TRHR ag | TRHR enhancer | D1 agonist
CNC(=O)c1c[nH]c2ccc(S(=O)(=O)Nc3cccc(SC)c3)cc2c1=O | 2.0 | -85.5* | 1.0 | 2.8 | 3.2
C1=C(c2ccc(-c3ccccc3)cc2)Nc2ncnn2C1c1ccco1 (stereo unspecified) | 1.6 | 7.9 | 30.3* | 12.6 | 61.4*
Cc1nc2cccnc2n1-c1cccc(C(=O)N2CCN(c3cccc(Cl)c3)CC2)c1 | -3.7 | -32.2* | -0.9 | -4.2 | 5.3
CCOC(=O)N1CCC(N2C(=O)c3ccccc3C2Nc2ccccc2C)CC1 (stereo unspecified) | 3.1 | -71.1* | -0.4 | -0.4 | -2.6
Cc1ccc(Cn2c(SCc3cccnc3)nc3c2c(=O)n(C)c(=O)n3C)cc1 | -0.7 | 14.5 | -0.5 | -0.8 | 1.8
CCN(c1ccccc1)S(=O)(=O)c1ccc(Cl)c(C(=O)OCC(=O)NC(=O)C(C)C)c1 | -1.3 | -34.0* | 1.2 | 0.0 | 4.1
COc1ccc(OCc2nc3ccc(S(=O)(=O)Nc4ccccc4Cl)cc3[nH]2)cc1 | -11.3 | -57.2* | -0.4 | 1.3 | 4.3
COc1ccc(OC)c(NC(=O)CN(C)S(=O)(=O)c2ccc(C(=O)N3CCOCC3)s2)c1 | 0.9 | -3.4 | -0.5 | -1.3 | 2.1
O=c1c2[nH]c3ccsc3c2cnn1Cc1ccccc1F | -6.8 | 20.8 | -0.9 | -1.4 | 1.3
COc1ccc(Nc2nnc(-c3ccc(C)c(S(=O)(=O)N4CCOCC4)c3)c3ccccc23)cc1 | 0.2 | -12.6 | 0.1 | 5.9 | 0.3
OCCCc1nc2n(n1)C(c1cccs1)C=C(c1ccc(Br)cc1)N2 (stereo unspecified) | 4.3 | 3.9 | 44.8* | -3.0 | 39.9*
COc1ccc(C2CC(c3ccccc3)=NN2C(=O)COC(=O)c2cccnc2)cc1 (stereo unspecified) | -4.6 | -6.4 | -0.5 | 37.4* | 3.9
Cc1nn(Cc2ccccc2Cl)c2sc(C(=O)Nc3ccccc3N3CCOCC3)cc12 | -4.0 | -37.9* | 0.1 | 2.1 | 3.1
CN1CCC(N(C)S(=O)(=O)c2ccc(NC(=O)COc3ccc(Cl)cc3)cc2)CC1 | -2.9 | -17.9 | 1.7 | -0.4 | 47.6*
Nc1sc2c([n+]1CCCS(=O)(=O)[O-])CCCC2 | -3.5 | -31.1* | -1.8 | 6.4 | 3.7
O=C(COc1ccc([N+](=O)[O-])cc1)N1CCC(c2nc3ccccc3s2)CC1 | -1.1 | -82.1* | 0.0 | -3.1 | 6.8
O=C1CC(N2CCN(c3cccc(C(F)(F)F)c3)CC2)C(=O)N1c1ccccc1F (stereo unspecified) | -3.0 | 4.0 | 0.6 | 5.8 | 1.6
Cc1c(NC(=O)C(C)(C)Oc2ccc(Cl)cc2)cccc1-c1nc2ccccc2o1 | -3.2 | -5.1 | 2.4 | -0.3 | 0.8
COc1ccc(OC)c(NC(=S)N2CCCC2)c1 | -3.2 | 2.4 | 0.4 | 8.7 | 0.6
CN(CC(=O)NCc1ccc(F)cc1)S(=O)(=O)c1ccc2[nH]c3c(c2c1)CCCC3 | -1.0 | -10.0 | -0.7 | -2.0 | 1.4
COc1ccc(/C=C2\N=C(C)N(c3ccc4ccccc4c3)C2=O)cc1OC | -6.7 | -43.4* | 2.5 | -8.6 | 8.1
Cc1ccc(C(=O)NC(C)C2CCCO2)o1 (stereo unspecified) | -9.6 | -10.6 | 0.0 | -0.2 | 8.3
CC(C)(Oc1ccc(CCNC(=O)c2ccc(-c3ccccc3)o2)cc1)C(=O)O | -8.1 | -1.6 | 0.3 | -4.2 | 3.5
CCOc1ccc(-n2c(SCC(=O)N3CCCCCC3)nc3c([nH]c4ccccc43)c2=O)cc1 | -1.1 | 8.7 | -0.4 | 0.1 | 2.3
O=C(CSc1nc2ccccc2[nH]1)Nc1ccc(F)c(F)c1 | -8.8 | -14.6 | 0.3 | -6.7 | 3.7
SMILES | D1 potentiator | D1 antag | TRHR ag | TRHR enhancer | D1 agonist
Cc1ccc(NC(=O)COC(=O)CCCC2=NS(=O)(=O)c3ccccc3N2)cc1C | 7.6 | -5.8 | -0.4 | 11.3 | 1.5
Cc1c(C(=O)N2CCOCC2)oc2c1-c1nn(CC(=O)NCc3ccccc3)cc1CC2 | -4.7 | -6.7 | 0.2 | 1.8 | 1.3
Cc1ccc(NC(=O)c2c(C)nc3sc(C(=O)Nc4ccc(F)cc4)c(N)c3c2-c2ccccc2Cl)c(C)c1 | 1.2 | -39.0* | 1.1 | -1.5 | 5.2
Cc1c(NS(=O)(=O)N2CCCC2)c(=O)n(-c2ccccc2)n1C | -5.7 | -52.5* | -0.2 | -2.0 | 1.2
COc1ccccc1N=Nc1ccc(O)c2ncccc12 | 4.3 | 10.5 | -0.7 | 7.5 | 0.3
CCC1CCCCN1CCCNC(=O)c1[nH]c2ccccc2c1Sc1ccc(Cl)cc1 (stereo unspecified) | -0.3 | 17.2 | 0.4 | -0.9 | 3.8
Cc1cccc(C(C)(C)C)c1OCCN1CCCC1 | -4.8 | -31.7* | 0.2 | -2.1 | 3.8
COC(=O)c1ccccc1NC(=O)c1nc(-c2ccc(Cl)cc2)n2c1CCCCC2 | -3.6 | -9.8 | 0.6 | 34.8* | 0.1
CCCCC(=O)OCC(=O)Nc1cccc(S(=O)(=O)NC2=NCCCCC2)c1 | -5.3 | -32.2* | 0.4 | -3.3 | 1.7
Cc1ccccc1NC(=O)CN(C)S(=O)(=O)c1cccc2nsnc12 | -2.6 | 18.7 | -0.5 | -6.6 | -1.3
Cc1cnc(NS(=O)(=O)c2ccc(Cl)cc2)c(Br)c1 | -1.1 | -38.5* | -0.8 | 2.8 | 0.9
Cc1oc2ccc(NS(=O)(=O)c3ccc(F)cc3)cc2c1C(=O)O | 3.4 | 16.3 | 0.9 | 2.4 | -0.9
Cc1ccc(CCNC(=O)c2cn(C)c3ccc(S(=O)(=O)N4CCC(C)CC4)cc3c2=O)cc1 | 4.5 | -0.4 | -0.1 | -9.8 | -1.5
CN1CCN(C(=O)C(=O)Nc2c3c(nn2-c2ccc(Cl)cc2)CSC3)CC1 | -1.5 | nt | 0.2 | 3.3 | -1.8
Cn1cccc1-c1cc2n(n1)CCC(=O)N2CC(=O)Nc1ccc(F)cc1Cl | -0.8 | -16.6 | 0.5 | 4.3 | -1.7
COC(=O)NC(=S)Nc1ccc(Oc2ccc(Cl)cc2)c(Cl)c1 | -5.2 | -35.4* | -0.5 | 0.0 | 6.1
CC(Oc1cccc(Cl)c1)C(=O)Nc1ccc(S(=O)(=O)N(C)C2CCN(C)CC2)cc1 (stereo unspecified) | -8.5 | -61.6* | 3.5 | 0.0 | 93.8*
Cc1cccc(NS(=O)(=O)c2ccc3c(c2)CCN3C(=O)C2CCC2)c1 | -0.5 | -25.0 | -0.8 | -2.4 | 8.6
COc1ccccc1Nc1sc(C(=O)c2ccc3c(c2)OCO3)c(N)c1S(=O)(=O)c1ccccc1 | -1.4 | 16.0 | 0.7 | -3.0 | 3.8
COc1cc(S(=O)(=O)N2CCCCC2)ccc1NC(=O)c1ccccc1Cl | -3.3 | -17.7 | -0.6 | -0.7 | 2.0
COc1ccccc1C(=O)N1CC(=O)Nc2ccc(C)cc2C1c1ccc(F)cc1 (stereo unspecified) | -8.3 | -3.9 | 0.7 | 2.8 | 1.4
